The values that follow come from PubChem BioAssay (NCI).

Test in all cases: NCI-60 one-dose screen, 48 h (100 = growth as untreated, 0 = no growth, -100 = all killed)
What all share (settings): 10 µM unless noted

Assay [1] has as its system SK-MEL-2 melanoma.
The test system of assay [2] is SN12C renal.
Assay [3] relates to UO-31 renal.
For assay [4], the system named is TK-10 renal.
Assay [5] concerns ACHN renal.
Assay [6] deals with CAKI-1 renal.
For assay [7], the system named is A498 renal.
In assay [8] the test system is CCRF-CEM leukemia.
For assay [9], the system named is MOLT-4 leukemia.

This is part of a sample that, as a whole, favours compounds with a hit. Of some 83,000 tested, about 20% had one in any assay.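 Values shown are percent growth following 48 h exposure of cells in 96-well plates to a single concentration of compound; below 10 was considered active.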 Unmarked numbers belong to inactive results. Activity calls are given as the source filed them.

Take `C=CC[P+](c1ccccc1)(c1ccccc1)c1ccccc1`: the growth in [1] was 24.6%; in [2], 69.7%; in [3], 99.7%; in assay [4], 78.7%; in assay [5], 91.2%; in assay [6], 90.9%. Further, the results for the growth in [7], in assay [8] and in assay [9] were 81.5%, 59.7% and 62.5%, respectively.

With `O=[N+]([O-])c1cc2c(cc1Br)C1C(C3C2C(Cl)(Cl)C(Cl)=C(Cl)C3(Cl)Cl)C(Cl)(Cl)C(Cl)=C(Cl)C1(Cl)Cl` (configuration not stated), the growth in [1] was 81.2%; in assay [2], 98.7%; in [3], 74.4%; in [4], 103%; in assay [5] it was 102%; in [6], 91.4%. Besides, the growth was 111% in [7], 86.5% in assay [8] and 95.1% in assay [9].

As for `CC(=O)OC[C@]1(C)C=C2C(=O)[C@](C)(O)C3(CC3)C(C)=C2[C@H]1OC(C)=O`, the growth is 103% in assay [1]; 83.6% in [2]; 41.5% in assay [3]; 99.1% in assay [4]; 51.3% in [5]; 84.2% in assay [6]. Further, the growth in assay [8] is 95.1%; in assay [9], 109%.

For the compound `COc1ccc(/C=N/OCC(O)CN2CCC(O)CC2)cc1OC1CCCC1` (configuration not stated), the growth was 105% in assay [1]; 103% in assay [2]; 88.6% in assay [3]; 106% in assay [4]; 104% in assay [5]; 95.4% in assay [6]. The values for the growth in [8] and in [9] were 113% and 106%, respectively.

Turning to `O=c1c2cc(F)ccc2oc2c(NCCNCCO)nc3ccccc3c12`, the growth in assay [1] was 84.7%; in assay [2], 37.7%; in [3] it was 37.1%; in assay [4], 71.3%; in assay [5], 19.1%; in [6], 30.2%. Further, the growth is 30.9% in assay [8] and -0.96% (active) in [9].

Take `O=C(N/N=C(\CS(=O)(=O)c1ccccc1)c1cc2ccccc2oc1=O)c1ccccc1`: the growth in [1] was 115%; in [2], 101%; in assay [3], 94%; in [4], 119%; in assay [5], 101%; in [6], 96.4%. The growth in assay [8] is 106%; in [9], 115%.

For `CCOC(=O)c1cc2c(n(C)c1=O)-c1cnn(-c3ccc(OC)cc3)c1CC2`, the growth in assay [1] was 105%; in [2], 99.8%; in [3], 77.5%; in [4] it was 130%; in [5], 81.4%; in assay [6], 89.8%. Also, the growth in assay [7] is 87%; in [8] it was 89.5%; in assay [9], 94.2%.

For `O=C(Nc1nc2ccccc2[nH]1)C(=O)Nc1nc2ccccc2[nH]1`, the growth in [1] was 98.8%; in assay [2], 94.5%; in assay [3] it was 69.6%; in assay [4], 132%; in [5] it was 93.4%; in assay [6], 91.5%. In addition, the growth in assay [7] is 99.1%; in assay [8], 94.7%; in assay [9], 103%.

Take `O=C(Nc1ccc(Cl)c(Cl)c1)NC(CO)(CO)CO`: the growth in assay [1] is 100%; in assay [2], 102%; in assay [3], 73.9%; in [4] it was 113%; in [5] it was 97.7%; in assay [6], 91%. Moreover, the growth in [7] was 83.8%; in assay [8] it was 93.3%; in assay [9], 98.3%.

With `COC(=O)c1c2c(c(C)[n+]([O-])c1C)C(=O)C=C(NCc1ccc(Cl)cc1)C2=O`, the growth is -30.9% (active) in assay [1]; -84.9% (active) in [2]; -9.07% (active) in assay [3]; 21.7% in assay [4]; -19.1% (active) in assay [5]; -3.15% (active) in assay [6]. Also, the results for the growth in [8] and in [9] were -6.94% (active) and -32.2% (active), respectively.

As to `FC(F)(F)c1cc(CNc2ncc(Br)c(Cl)n2)cc(C(F)(F)F)c1`, the growth in assay [1] is 94%; in assay [2], 99.7%; in assay [3], 83.3%; in [4], 97.9%; in assay [5] it was 104%; in assay [7], 96.7%. Moreover, the growth in assay [8] was 83.2%; in assay [9], 86%.

For the compound `c1ccc(-c2n(Cc3ccc4ccccc4n3)c3ccccc3[n+]2Cc2ccc3ccccc3n2)cc1`, the growth in assay [1] is -20.7% (active); in assay [2], 2.63% (active); in assay [3], 27.8%; in assay [5] it was 34.2%; in assay [6], -17.6% (active); in [7], -16.4% (active). Besides, the growth was 12.5% in assay [8] and -16.9% (active) in [9].

For `COc1ccc(Nc2[nH]n(C3=Nc4ccccc4Sc4ccccc43)c(=O)c2C#N)cc1`, the growth was 59.4% in [1]; 50.1% in assay [2]; 35.6% in assay [3]; 65.9% in assay [4]; 40.3% in assay [5]; 50.2% in [8]. Besides, the growth in [9] is 46.5%.

Turning to `O=C1CC2c3cc(-c4cc5ccccc5o4)ccc3CCN2C(=O)N1c1ccccc1` (configuration not stated), the growth in [1] was 83%; in assay [2] it was 89.3%; in assay [3] it was 58.8%; in [4], 78.5%; in assay [6], 80.8%; in assay [7] it was 82%. Also, the growth is 68.2% in assay [8] and 64.1% in [9].

`O=C(O)CCN1CCN(c2cccc(Cl)c2)CC1`: the growth was 107% in assay [1]; 100% in assay [2]; 106% in assay [3]; 138% in assay [4]; 94.8% in [5]; 94.2% in assay [7]. In addition, the growth in [8] is 105%; in assay [9], 91.3%.

As for `COC(=O)[C@H]1CCCN1C(=O)[C@H]1CCCN1C(=O)[C@@H](Cc1c[nH]c2ccccc12)NC(=S)Nc1cc(C(F)(F)F)cc(C(F)(F)F)c1`, the growth is 93.2% in assay [1]; 43.2% in assay [2]; 41.1% in [3]; 78.4% in assay [4]; 28.5% in [6]; 56% in [7]. The results for the growth in [8] and in [9] were 36% and 21.2%, respectively.
